In PubChem BioAssay (NCATS):
Records with an inconclusive call do not appear. The source made the active and inactive calls. The call rests on the fitted dose curve; in most records, active means well fitted curve in the direction sought with a large enough effect; inconclusive means small, poorly fitted or top-dose-only effect, or another doubt; inactive means no such curve, though single readings can be large; an effect the other way counts as inactive or inconclusive.

Key:
[1] = molecular target: Rap guanine nucleotide exchange factor 3 (Homo sapiens) (UniProt O95398); assay: Confirmatory qHTS for agonist of cAMP-regulated guanine nucleotide exchange factor 3 (EPAC1) (AID 1645881);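 further: EPAC1 catalysed release of BODIPY-GDP from Rap1B seen as fluorescence loss; nearly all actives have a fitted effect of over 75% in size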
[2] = molecular target: Rap guanine nucleotide exchange factor 4 (Homo sapiens) (UniProt Q8WZA2); assay: Confirmatory qHTS for agonist of cAMP-regulated guanine nucleotide exchange factor 4 (EPAC2) (AID 1645884);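 further: nucleotide exchange releases bodipy-GDP from Rap1 and this lowers its fluorescence; nearly all actives have a fitted effect of over 65% in size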
[3] = molecular target: Rap guanine nucleotide exchange factor 4 (Homo sapiens) (UniProt Q8WZA2); assay: Confirmatory qHTS for antagonist of cAMP-regulated guanine nucleotide exchange factor 4 (EPAC2) (AID 1645885); further: nearly all actives have a fitted effect of over 25% in size
[4] = molecular target: Rap guanine nucleotide exchange factor 3 (Homo sapiens) (UniProt O95398); assay: Counterscreen qHTS for antagonist of cAMP-regulated guanine nucleotide exchange factor 3 (EPAC1) (AID 1645888);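 further: fluorescence loss as bound BODIPY-GDP is released from Rap1B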
Method in brief: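 Measured: fluorescence of BODIPY-GDP bound to Rap1B, which falls as exchange proceeds. Conditions include 50 uM competing GDP, 5 and 30 min reads, and a later cAMP challenge for antagonist detection.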

Measured: Potency

Chain of Rap guanine nucleotide exchange factor 3 (Homo sapiens) (O95398 whole entry, looked up): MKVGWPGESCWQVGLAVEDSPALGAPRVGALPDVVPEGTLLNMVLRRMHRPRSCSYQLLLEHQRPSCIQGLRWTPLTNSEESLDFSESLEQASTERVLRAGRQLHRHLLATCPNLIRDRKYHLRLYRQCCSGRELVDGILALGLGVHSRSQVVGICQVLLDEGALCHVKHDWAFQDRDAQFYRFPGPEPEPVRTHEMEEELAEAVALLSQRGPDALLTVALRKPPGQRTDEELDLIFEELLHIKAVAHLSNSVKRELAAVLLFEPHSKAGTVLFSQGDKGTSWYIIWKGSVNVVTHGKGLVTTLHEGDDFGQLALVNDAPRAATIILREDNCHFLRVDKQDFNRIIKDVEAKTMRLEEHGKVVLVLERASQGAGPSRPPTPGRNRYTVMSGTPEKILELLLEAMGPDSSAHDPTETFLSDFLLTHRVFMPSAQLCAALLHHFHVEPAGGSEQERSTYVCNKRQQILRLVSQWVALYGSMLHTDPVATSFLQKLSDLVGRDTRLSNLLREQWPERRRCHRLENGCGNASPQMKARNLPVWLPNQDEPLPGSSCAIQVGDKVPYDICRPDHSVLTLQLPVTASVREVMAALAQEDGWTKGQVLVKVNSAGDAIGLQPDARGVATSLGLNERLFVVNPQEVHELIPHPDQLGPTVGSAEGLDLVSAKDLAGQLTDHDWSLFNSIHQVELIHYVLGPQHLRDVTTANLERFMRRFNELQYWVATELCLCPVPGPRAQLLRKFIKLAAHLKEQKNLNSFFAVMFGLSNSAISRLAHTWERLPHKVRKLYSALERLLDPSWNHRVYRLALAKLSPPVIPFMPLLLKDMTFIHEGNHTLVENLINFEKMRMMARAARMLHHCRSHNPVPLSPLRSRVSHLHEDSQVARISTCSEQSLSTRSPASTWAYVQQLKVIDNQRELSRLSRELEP
Chain of Rap guanine nucleotide exchange factor 4 (Homo sapiens) (Q8WZA2 whole entry, looked up): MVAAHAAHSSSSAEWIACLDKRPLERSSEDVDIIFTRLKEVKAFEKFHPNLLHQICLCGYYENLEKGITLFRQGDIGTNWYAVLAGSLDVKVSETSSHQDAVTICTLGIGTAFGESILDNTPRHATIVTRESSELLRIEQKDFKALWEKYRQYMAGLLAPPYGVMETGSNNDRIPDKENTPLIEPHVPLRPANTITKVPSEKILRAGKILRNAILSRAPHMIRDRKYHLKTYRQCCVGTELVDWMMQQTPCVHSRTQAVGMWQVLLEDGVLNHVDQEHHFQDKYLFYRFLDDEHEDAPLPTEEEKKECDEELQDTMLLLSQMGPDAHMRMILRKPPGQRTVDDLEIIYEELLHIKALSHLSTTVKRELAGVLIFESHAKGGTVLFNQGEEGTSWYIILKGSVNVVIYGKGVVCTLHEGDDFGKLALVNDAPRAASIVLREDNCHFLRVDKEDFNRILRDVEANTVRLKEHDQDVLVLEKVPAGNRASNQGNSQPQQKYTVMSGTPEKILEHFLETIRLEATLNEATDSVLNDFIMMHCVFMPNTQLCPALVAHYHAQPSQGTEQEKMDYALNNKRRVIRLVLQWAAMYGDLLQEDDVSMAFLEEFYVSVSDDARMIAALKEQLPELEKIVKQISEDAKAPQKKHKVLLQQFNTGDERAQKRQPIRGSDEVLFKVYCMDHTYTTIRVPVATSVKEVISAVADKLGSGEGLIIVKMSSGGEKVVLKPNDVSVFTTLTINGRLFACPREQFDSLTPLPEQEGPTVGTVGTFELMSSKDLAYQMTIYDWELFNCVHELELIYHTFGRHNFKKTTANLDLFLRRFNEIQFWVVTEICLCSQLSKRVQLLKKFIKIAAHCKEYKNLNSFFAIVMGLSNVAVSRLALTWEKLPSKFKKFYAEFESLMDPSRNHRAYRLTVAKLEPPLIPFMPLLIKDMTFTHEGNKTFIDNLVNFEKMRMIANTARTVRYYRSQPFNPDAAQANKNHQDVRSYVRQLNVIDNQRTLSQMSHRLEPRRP

Cc1ccc(SC/C(O)=C(\C#N)c2nc3ccccc3s2)cc1
inactive: all assays above

Cc1ccc(O)c(-c2n[nH]c3c2C(c2ccc(F)cc2)N(Cc2ccco2)C3=O)c1 (configuration not stated)
inactive: all assays above

O=C1c2cccc3cc([N+](=O)[O-])cc(c23)C(=O)N1/N=C/c1ccc(O)cc1O
inactive: all assays above
